# Among all 310,000 compounds or so, about 14,000 (4.5%) showed an effect of 50% or more. Effects have a minus sign here. The sample holds strong results, similar compounds and a random draw of the others, so the mix is not that of the screen.
# Molecular target: human ether-à-go-go-related gene (hERG) potassium channel (human, UniProt Q12809)
# Assay: primary screen, population patch clamp on CHO cells stably expressing hERG; higher = less effect of the substance
# 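Further: peak tail current of the secondary pulse compared with the same well before compound.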
# Sequence of human ether-à-go-go-related gene (hERG) potassium channel (Q12809 whole entry, looked up): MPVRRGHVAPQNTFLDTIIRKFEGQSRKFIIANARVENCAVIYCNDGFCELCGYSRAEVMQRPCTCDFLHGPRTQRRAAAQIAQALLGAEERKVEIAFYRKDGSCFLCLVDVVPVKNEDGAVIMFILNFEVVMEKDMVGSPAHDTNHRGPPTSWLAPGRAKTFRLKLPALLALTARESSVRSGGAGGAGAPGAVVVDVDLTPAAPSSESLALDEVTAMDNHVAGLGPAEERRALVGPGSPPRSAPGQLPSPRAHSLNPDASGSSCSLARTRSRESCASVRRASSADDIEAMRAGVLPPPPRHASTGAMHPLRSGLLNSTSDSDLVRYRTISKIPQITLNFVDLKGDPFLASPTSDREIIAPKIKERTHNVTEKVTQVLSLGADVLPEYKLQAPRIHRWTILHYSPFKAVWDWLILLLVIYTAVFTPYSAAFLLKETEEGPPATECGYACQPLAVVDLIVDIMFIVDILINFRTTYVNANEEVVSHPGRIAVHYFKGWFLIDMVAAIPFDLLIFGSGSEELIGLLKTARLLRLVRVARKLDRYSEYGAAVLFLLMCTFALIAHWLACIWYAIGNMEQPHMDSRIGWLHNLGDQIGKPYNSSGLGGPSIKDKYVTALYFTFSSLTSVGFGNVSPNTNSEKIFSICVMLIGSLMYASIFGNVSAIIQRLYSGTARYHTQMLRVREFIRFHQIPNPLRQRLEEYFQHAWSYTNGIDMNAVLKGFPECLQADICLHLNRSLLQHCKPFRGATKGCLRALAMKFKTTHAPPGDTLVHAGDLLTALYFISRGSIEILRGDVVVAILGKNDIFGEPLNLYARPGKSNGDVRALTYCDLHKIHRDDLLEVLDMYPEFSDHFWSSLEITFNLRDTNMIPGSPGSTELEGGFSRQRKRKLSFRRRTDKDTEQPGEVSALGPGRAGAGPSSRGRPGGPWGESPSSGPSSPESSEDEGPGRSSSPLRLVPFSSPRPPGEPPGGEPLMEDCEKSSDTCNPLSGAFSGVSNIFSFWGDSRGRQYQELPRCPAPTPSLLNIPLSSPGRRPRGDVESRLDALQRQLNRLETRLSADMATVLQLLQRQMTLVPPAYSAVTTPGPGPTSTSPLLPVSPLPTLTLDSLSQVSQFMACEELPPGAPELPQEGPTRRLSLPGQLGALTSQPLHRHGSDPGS
row,Structure (SMILES),"hERG current change (%, negative = inhibition) at 10uM [%]"
1,Cc1ccc(N(Cc2ccccc2)C(=O)c2cc(S(=O)(=O)N3CCOCC3)ccc2C)cc1,-27.4
2,CCC(c1nnc(SCC(=O)NCCc2ccc(Cl)cc2Cl)o1)N(C)C (stereo not shown),-19.9
3,O=C(NC1CCCN(CCc2ccccc2)C1)C1CCCC1 (stereo not shown),-36.7
4,O=C(c1ccc2c3c(cccc13)CC2)C1CCCN(CC2CC2)C1 (stereo not shown),-46.3
5,O=C(C[n+]1ccc(C(=O)NCc2ccccc2)cc1)c1ccc(Cl)cc1.[Br-],-71.3
6,CCOc1ccccc1NC(=O)C(Sc1nnc2ccccn12)c1ccccc1 (stereo not shown),-12.5
7,O=C(Nc1cccc(Cl)c1)N(CCN1CCOCC1)Cc1ccccc1F,-49.6
8,Cc1ccc(C)n1CCN1CCN(C(=O)c2ccc(Cl)cc2)CC1,-50.3
9,CC(C)C[C@@H](CSc1ccc(Br)cc1)N1CCN(CCc2ccccc2)CCC1=O,-70.6
10,O=C(C1=C[C@@H](c2ccc(C(F)(F)F)cc2)C[C@@H](OCCCCO)O1)N1CCN(Cc2ccccc2)CC1,-60.6
11,O=[N+]([O-])c1ccc2sc(SCc3nc4ccccn4c3Br)nc2c1,20.2
12,CC1(C)CC(C(=O)NCCC(c2ccccc2)c2ccco2)CCO1 (stereo not shown),-9.31
13,CC(Oc1ccccc1)C(=O)Nc1c2c(nn1-c1ccccc1)CS(=O)(=O)C2 (stereo not shown),18.2
14,O=C(CN1CCCCC1)N/N=C/c1ccc(Cl)cc1Cl,-39.1
15,Fc1ccc2nc(N3CCCCC3)sc2c1,5.89
16,O=C(Cn1nnc(-c2ccccc2)n1)N1CCN(S(=O)(=O)c2ccc(Cl)cc2)CC1,3.96
17,Cc1cc(Cl)c(S(=O)(=O)Nc2ccccn2)cc1OCC(N)=O,-71.8
18,COc1ccc2c(c1)c(=O)c(C(=O)c1ccc(Cl)cc1)cn2CC(=O)Nc1ccc(F)cc1,12.4
19,CCCCCn1c(=NC(=O)c2ccco2)c(C(=O)OCC)cc2c(=O)n3ccccc3nc21,-73.5
20,O=c1oc(-c2cccs2)nc2sc3c(c12)CCCC3,-1.83
21,O=[N+]([O-])c1cc(/C=N/O)ccc1Oc1cccc(Cl)c1,-53.7
22,COc1cc(C(=O)NC(=S)Nc2ccc3oc(=O)ccc3c2)cc(OC)c1OC,9.8

row,Structure (SMILES),"hERG current change (%, negative = inhibition) at 10uM [%]"
1,COc1ccc(NC(=O)CN2CCN(S(=O)(=O)c3ccc(Cl)cc3)CC2)cc1Cl,-0.308
2,O=C(OC(C(=O)NC1CCCC1)c1ccccn1)c1cccs1 (stereo not shown),-3.4
3,O=C(NCC(c1cccs1)N1CCOCC1)c1ccc(Cl)c([N+](=O)[O-])c1 (stereo not shown),-31.9
4,COc1ccc(CCC(C)N2CCC(Oc3ccc(C(=O)N4CCCC4)cc3)CC2)cc1 (stereo not shown),-65.4
5,CC(C)c1ccc(NC(=O)C2CCN(C(=O)[C@@H]3Cc4ccccc4CN3)CC2)cc1,-67.4
6,O=S(=O)(c1ccc(OCC(O)CN2CCN(c3ccc(F)cc3)CC2)cc1)N1CCOCC1 (stereo not shown),-18.2
7,COc1ccc(C(=O)Nc2ccc3nc(N4CCCCC4)cc(C)c3c2)cc1OC,-56.8
8,CC(C)Oc1ccc(CN2CCC(n3nccc3NC(=O)c3cccnc3)CC2)cc1,-70.4
9,O=S(=O)(c1cccs1)N1CCN(c2ccnc3cc(Cl)ccc23)CC1,-68.4
10,COC(=O)Nc1nc(-c2ccc(F)cc2)c(C)s1,14.5
11,CCOC(=O)C1=C(N)OC2=C(C(=O)CCC2)C1c1ccc(C)s1 (stereo not shown),-54.3
12,O=[N+]([O-])c1ccc(N2CCN(c3ccc([N+](=O)[O-])cc3CO)CC2)c(CO)c1,-64.7
13,COc1ccc(N(CC(O)Cn2c(C)nc3ccccc32)S(=O)(=O)c2ccc(C)cc2)cc1 (stereo not shown),-11.5
14,Cc1ccc(-c2nnc(SCC(=O)Nc3nccs3)n2N)cc1,-10.4
15,CN(Cc1ccccc1)C(=O)COC(=O)C1CCN(S(=O)(=O)c2ccc(Cl)c(C(F)(F)F)c2)CC1,-15.8
16,Cc1cc(-c2ccccc2)oc(=O)c1NC(=O)c1ccccc1,3.11
17,CCC(=O)N1CCc2cc(S(=O)(=O)N3CCCCCC3)ccc21,12.6
18,Cc1cc2nc(CCN3CCOCC3)n(S(=O)(=O)c3ccc(C(C)(C)C)cc3)c2cc1C,-3.7
19,c1cnc(-c2noc(CN3CCN(C4CCCC4)CC3)n2)cn1,18.7
20,Cc1cccc(S(=O)(=O)N2CCN(Cc3ccc4c(c3)OCO4)CC2)c1,-35.2
21,CCOC(=O)c1cccc(NC(=O)CSc2nnc(-c3ccoc3C)n2CCOC)c1,-19.7
22,O=c1c2cc(N3CCOCC3)ccc2[nH]c(=S)n1CCCN1CCCCCC1,-17

row,Structure (SMILES),"hERG current change (%, negative = inhibition) at 10uM [%]"
1,Cc1ccc2nc(SCc3nnc(-c4ccccc4Br)o3)[nH]c2c1,-6.41
2,O=C(Nc1c2c(nn1-c1ccc([N+](=O)[O-])cc1)CS(=O)(=O)C2)c1ccco1,-64.7
3,CCc1nnc(NC(=O)CSc2ncc(-c3ccccc3)n2CC)s1,-17.9
4,Cc1cc(C)c2c(CN3CCCCC3C)cc(=O)oc2c1.Cl (stereo not shown),13.9
5,Cc1ccc2cc3cc(C(=O)NCCCN4CCCC4)oc3nc2c1,-15.5
6,COc1cc(C(=O)NCc2ccco2)c(Br)c(OC)c1OC,-4.22
7,COc1cccc(NC(=O)Cn2c(CCC(=O)O)ccc2-c2cccs2)c1,12.4
8,Cc1ccc(NC(=S)NCC2CCCO2)cc1C (stereo not shown),-1.97
9,O=C(CSc1ccc2nnc(-c3ccccc3)n2n1)N1CCCCC1,-59.7
10,CN(C)CCCN1c2ccc([N+](=O)[O-])cc2CCc2cc([N+](=O)[O-])ccc21,-50.3
11,COc1ccc(CCN2C(=O)C(Oc3ccccc3C)C2c2ccc3c(c2)OCO3)cc1 (stereo not shown),-42.3
12,CCC(=O)N1CCc2cc(Br)cc(S(=O)(=O)CCC(=O)NCCc3ccccc3)c21,3.68
13,CCN(CCN1CCCC1)C(=O)c1cc(COc2ccccc2SC)on1,-32.1
14,CCn1nnnc1SCC(=O)N1CCN(c2ccccc2)CC1,-10.4
15,CCOC(=O)c1ccc(N2C(=O)c3n[nH]c(C)c3C2c2cccnc2)cc1 (stereo not shown),-17.2
16,CC(NC(=O)CCNC(=O)c1ccco1)c1ccc(F)cc1 (stereo not shown),12.3
17,CCn1c(SCC(=O)NC2CCCC2)nnc1-c1cccnc1,5.55
18,c1ccc(Cn2c(SCc3nc4ccccc4s3)nnc2-c2ccco2)cc1,-34.1
19,O=c1c(C=NCC2CCCO2)c(-c2ccccc2)[nH]n1-c1ccc([N+](=O)[O-])cc1 (stereo not shown),7.58
20,N#Cc1c(Cl)nc(SCc2ccccc2)nc1-c1ccccc1,8.45
21,CNC(=O)N(O)C1N(/N=C/c2c(F)cccc2Cl)C(=S)SC1(C)C (stereo not shown),18
22,CCN(CC(=O)NCc1cccs1)C(=O)c1cccc(S(=O)(=O)N2CCc3ccccc32)c1,-71.3

row,Structure (SMILES),"hERG current change (%, negative = inhibition) at 10uM [%]"
1,O=C(c1cccc(S(=O)(=O)N2CCCC2)c1)N1CCN(c2ccccc2F)CC1,-18.1
2,Cl.Cn1c(=N)n(CC(O)c2cccc3ccccc23)c2ccccc21 (stereo not shown),-67
3,COc1ccccc1NC(=O)c1ccc(C)c(S(=O)(=O)N2CCCCC2)c1,-8.22
4,O=C1N(c2cccc(Cl)c2)C(c2cccnc2)N2CCCN12 (stereo not shown),-4.39
5,CCOc1nc2cnccc2n(CC(=O)Nc2ccccc2C(=O)OC)c1=O,-1.11
6,COc1cc2nc(Nc3ccc(C)c(Cl)c3)nc(N)c2cc1OC.Cl,4.1
7,CN(C)CCCN(C(=O)c1ccc(N2C(=O)CCC2=O)cc1)c1nc2c(F)cccc2s1.Cl,-0.103
8,Cc1cccc(N2N=C(C(=O)O)CCC2=O)c1,10.2
9,CC(C)CCNC(=O)C1CCN(S(=O)(=O)c2ccc3c(c2)CC(C)N3C(=O)C2CCC2)CC1 (stereo not shown),-12.7
10,COc1cc(/C=C/c2nc3ccccc3c(=O)[nH]2)cc(Br)c1O,30.6
11,COc1ccc(C)cc1S(=O)(=O)NCCc1ccccc1,-28.3
12,COc1ccc(CN2CCC(C(=O)Nc3ccc(Oc4cccnc4)cc3)CC2)c(C)c1C,-36.8
13,COc1ccc(CNC(=O)C(c2cccs2)N(C(=O)c2csnn2)C2CC2)cc1 (stereo not shown),-12.2
14,CCOc1cc(C(=O)N2CCC3(CC2)OCCO3)cc(OCC)c1OCC,-12.5
15,N#Cc1cc2c(nc1SCC(=O)Nc1sc3c(c1C#N)CCC3)CCCC2,4.92
16,COc1ccc(NC(=O)C2CCN(C(=O)[C@@H]3Cc4ccccc4CN3C(=O)OC(C)(C)C)CC2)cc1,2.02
17,CCn1cc(C(=O)N2CCN(c3ccccc3F)CC2)c(=O)c2ccc(C)nc21,-5.94
18,CCC(=O)NC(=S)Nc1ccc(NC(=O)COc2ccc(Cl)cc2Cl)cc1,10.7
19,NC(=O)CSc1nccn1Cc1ccc(Cl)cc1,19.1

# Source: PMC4336329 (PLoS ONE, 2015)
